# Measured values taken from PubChem BioAssay.
# Active and inactive are the calls of the source.
# Experiments:
# [1] = test system: Human papillomavirus type 1a protein E7 (residues 44-93); experiment: small molecules binding HPV E7 44-93 – biochemical, small-molecule microarray, residues 44-93, 635 nm fluorescence, primary screen (AID 1108); details: fluorescence 635 nm, higher = more signal;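 note: E7 fragment applied at 1 µg/mL in TBST for 1 h at 4 C; score combines spot fluorescence with its signal to noise ratio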
# [2] = hepatitis C replication reporter changes, two-sided – Huh7 cells, luciferase reporter, HCV replication inhibitor project, primary screen (AID 1109); details: Huh7 HCV replicon luciferase reporter, 48 h; higher = more signal;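 note: huh7 hepatoma cells harbouring a luciferase neomycin HCV replicon reporter; luciferase luminescence as measure of HCV replicon replication; test concentration not given here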
# [3] = biological target: Left-right determination factor 2 (Homo sapiens) (UniProt O00292); experiment: small molecules binding LEFTY2 protein – biochemical, small-molecule microarray, 635 nm fluorescence scan, primary screen (AID 1110); details: higher = more signal
# [4] = biological target: Calmodulin-1 (Homo sapiens) (UniProt P0DP23); experiment: small molecules binding calmodulin-1 with EGTA – biochemical, small-molecule microarray, Cy5-labelled CALM1, profiling panel (AID 1111); details: Cy5-CALM1 binding fluorescence, higher = more signal;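 note: labelled calmodulin applied in Tris saline Tween buffer holding calcium plus EGTA and DTT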
# [5] = biological target: Calmodulin-1 (Homo sapiens) (UniProt P0DP23); experiment: small molecules binding Ca-loaded calmodulin-1 – biochemical, small-molecule microarray, Cy5-labelled CALM1, plus calcium, artefact control for SMM control-protein annotation, profiling panel (AID 1112); details: Cy5-CALM1 binding fluorescence, higher = more signal;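 note: score merges spot fluorescence with signal to noise from triplicate slides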
# [6] = probe aWnt5a binding to arrayed compounds – biochemical, biotinylated probe, 635/667 nm fluorescence, primary screen (AID 1113); details: small-molecule microarray, higher = more signal;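 note: score merges 667 nm fluorescence intensity with signal-to-noise per printed feature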
# [7] = probe aShh binding to arrayed compounds – biochemical, biotinylated probe, 635/667 nm fluorescence, primary screen (AID 1114); details: small-molecule microarray, higher = more signal;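 note: probe is biotin-labelled aShh protein from a stem cell growth factor screen; measures binding of labelled protein to compounds printed on the slide; score merges feature fluorescence at 667 nm with signal-to-noise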
# [8] = probe aNog binding to arrayed compounds – biochemical, biotinylated probe, 635/667 nm fluorescence, primary screen (AID 1115); details: small-molecule microarray, higher = more signal;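 note: probe is biotinylated aNog protein used at 0.15 µg/mL for 1 h at 4 C; z-score combines 667 nm fluorescence of each spot with its signal to noise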
# [9] = biological target: Torsin-1A-interacting protein 1 (Homo sapiens) (UniProt Q5JTV8); experiment: compound microarray binding of lysate hLAP1 – cell lysate, small-molecule microarray, COS7 lysate, 635/667 nm fluorescence, primary screen (AID 1116); details: 635 nm fluorescence, higher = more signal
# [10] = biological target: Alpha-bungarotoxin (Bungarus multicinctus) (UniProt P60615); experiment: compounds binding labelled alpha-BTX control protein – biochemical, small-molecule microarray, Alexa647 label, 635/667 nm fluorescence, artefact control for SMM control protein annotation, profiling panel (AID 1117); details: alpha-BTX-A647 binding fluorescence, higher = more signal
# Albumin (Bos taurus) = Albumin (Bos taurus) (UniProt P02769); experiment: compounds binding labelled BSA control protein – biochemical, small-molecule microarray, Alexa647 label, 635/667 nm fluorescence, artefact control for SMM control protein annotation, profiling panel (AID 1118); details: BSA-A647 binding, fluorescence 635 nm, higher = more signal;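 note: score merges 667 nm emission intensity and signal-to-noise per printed compound spot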
# [11] = probe aXIP binding to arrayed compounds – biochemical, NeuroSMM set, 635/667 nm fluorescence, primary screen (AID 1119); details: small-molecule microarray, higher = more signal, called active from +8 up or from −8 down;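 note: probe is the protein aXip251-270 applied at 1 µg/mL to compound-printed slides; binding of probe to printed compounds measured as 667 nm fluorescence plus signal to noise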
# [12] = probe aNOTCH3 binding on compound microarray – biochemical, small-molecule microarray, 635/667 nm fluorescence, primary screen (AID 1120); details: higher = more signal;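 note: probe is a biotin-tagged antibody raised against NOTCH3 rather than NOTCH3 protein; score merges spot fluorescence near 667 nm with spot signal to noise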
# [13] = probe aNOTCH2 binding on compound microarray – biochemical, small-molecule microarray, 635/667 nm fluorescence, primary screen (AID 1121); details: higher = more signal;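 note: score merges feature fluorescence read at 667 nm with its signal to noise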
# [14] = biological target: Carbonic anhydrase 2 (Homo sapiens) (UniProt P00918); experiment: compounds binding carbonic anhydrase 2 – biochemical, small-molecule microarray, Alexa647-labelled CAII, profiling panel (AID 1122); details: CAII-A647 binding fluorescence, higher = more signal
# [15] = COS7 lysate on small-molecule microarray, probe aHis, 635 nm (AID 1123); details: COS7 cell lysate, fluorescence, higher = more signal;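 note: z-score combines 667nm fluorescence intensity with signal-to-noise per printed compound spot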
# [16] = probe aLAP1 signal on lysate-treated microarray – cell lysate, small-molecule microarray, COS7 lysate, primary screen (AID 1124); details: probe aLAP1, fluorescence, higher = more signal;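 note: lysate comes from COS7 cells expressing LAP1 and is applied at 0.3 µg/mL; score merges spot fluorescence near 667 nm with signal-to-noise over triplicate slides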
# Sam68 (KHDRBS1) = experiment: compounds binding KHDRBS1 protein – biochemical, small-molecule microarray, 635 nm fluorescence, primary screen (AID 1125); details: higher = more signal;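 note: score merges 667 nm channel intensity with signal to noise over triplicate slides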
# [17] = test system: Chordin-like protein 2 (CHRDL2); experiment: compounds binding chordin-like 2 – biochemical, small-molecule microarray, 635 nm fluorescence, primary screen (AID 1126); details: fluorescence 635 nm, higher = more signal;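 note: printed compound slides probed with Chrdl2 protein at 4 µg/mL for 1 h at 4 C; score merges 667 nm emission intensity with signal to noise over three replicate slides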
# [18] = biological target: Concanavalin-A (Canavalia ensiformis) (UniProt P02866); experiment: compounds binding concanavalin A lectin – biochemical, small-molecule microarray, Alexa647 label, 635 nm, artefact control for SMM control protein annotation, primary screen (AID 1127); details: ConA-A647 binding fluorescence, higher = more signal;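 note: z combines 667 nm emission intensity with signal-to-noise across three replicate slides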
# Sequence of Concanavalin-A (Canavalia ensiformis) (P02866 whole entry, looked up): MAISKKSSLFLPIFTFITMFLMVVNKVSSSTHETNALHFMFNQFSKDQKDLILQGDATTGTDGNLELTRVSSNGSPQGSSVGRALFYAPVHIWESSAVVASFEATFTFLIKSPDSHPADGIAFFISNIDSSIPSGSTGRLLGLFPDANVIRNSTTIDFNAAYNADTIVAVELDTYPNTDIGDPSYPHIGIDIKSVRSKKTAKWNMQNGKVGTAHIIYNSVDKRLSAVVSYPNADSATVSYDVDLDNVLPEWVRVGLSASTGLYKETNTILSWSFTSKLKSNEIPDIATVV
# Sequence of Albumin (Bos taurus) (P02769 whole entry, looked up): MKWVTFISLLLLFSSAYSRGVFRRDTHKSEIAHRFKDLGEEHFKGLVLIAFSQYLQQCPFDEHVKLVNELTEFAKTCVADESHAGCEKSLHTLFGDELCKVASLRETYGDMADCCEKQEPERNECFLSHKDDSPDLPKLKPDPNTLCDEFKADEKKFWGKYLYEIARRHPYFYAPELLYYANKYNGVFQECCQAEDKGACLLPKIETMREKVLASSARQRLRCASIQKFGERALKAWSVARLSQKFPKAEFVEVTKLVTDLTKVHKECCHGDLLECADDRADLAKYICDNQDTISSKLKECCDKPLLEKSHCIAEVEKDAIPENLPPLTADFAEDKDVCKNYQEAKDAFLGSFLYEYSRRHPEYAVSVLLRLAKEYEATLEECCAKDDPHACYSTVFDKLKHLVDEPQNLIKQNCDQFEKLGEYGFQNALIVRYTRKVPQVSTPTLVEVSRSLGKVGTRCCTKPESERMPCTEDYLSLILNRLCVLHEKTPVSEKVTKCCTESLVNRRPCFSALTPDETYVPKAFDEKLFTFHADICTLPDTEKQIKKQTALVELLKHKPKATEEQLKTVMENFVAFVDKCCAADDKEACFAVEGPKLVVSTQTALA
# Sequence of Alpha-bungarotoxin (Bungarus multicinctus) (P60615 whole entry, looked up): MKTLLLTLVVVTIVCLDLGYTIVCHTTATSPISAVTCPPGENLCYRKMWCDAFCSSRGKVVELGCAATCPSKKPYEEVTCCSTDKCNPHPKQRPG
# Sequence of Left-right determination factor 2 (Homo sapiens) (O00292 whole entry, looked up): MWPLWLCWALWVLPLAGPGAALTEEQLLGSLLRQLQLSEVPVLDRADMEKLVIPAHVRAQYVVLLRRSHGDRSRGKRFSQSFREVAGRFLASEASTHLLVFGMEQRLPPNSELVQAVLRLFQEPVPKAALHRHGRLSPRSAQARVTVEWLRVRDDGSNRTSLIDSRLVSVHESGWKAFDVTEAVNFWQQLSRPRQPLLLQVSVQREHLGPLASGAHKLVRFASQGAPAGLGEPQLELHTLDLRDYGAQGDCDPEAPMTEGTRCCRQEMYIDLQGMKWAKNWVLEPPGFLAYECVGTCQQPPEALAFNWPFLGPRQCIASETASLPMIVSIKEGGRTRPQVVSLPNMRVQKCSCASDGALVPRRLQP
# Sequence of Torsin-1A-interacting protein 1 (Homo sapiens) (Q5JTV8 whole entry, looked up): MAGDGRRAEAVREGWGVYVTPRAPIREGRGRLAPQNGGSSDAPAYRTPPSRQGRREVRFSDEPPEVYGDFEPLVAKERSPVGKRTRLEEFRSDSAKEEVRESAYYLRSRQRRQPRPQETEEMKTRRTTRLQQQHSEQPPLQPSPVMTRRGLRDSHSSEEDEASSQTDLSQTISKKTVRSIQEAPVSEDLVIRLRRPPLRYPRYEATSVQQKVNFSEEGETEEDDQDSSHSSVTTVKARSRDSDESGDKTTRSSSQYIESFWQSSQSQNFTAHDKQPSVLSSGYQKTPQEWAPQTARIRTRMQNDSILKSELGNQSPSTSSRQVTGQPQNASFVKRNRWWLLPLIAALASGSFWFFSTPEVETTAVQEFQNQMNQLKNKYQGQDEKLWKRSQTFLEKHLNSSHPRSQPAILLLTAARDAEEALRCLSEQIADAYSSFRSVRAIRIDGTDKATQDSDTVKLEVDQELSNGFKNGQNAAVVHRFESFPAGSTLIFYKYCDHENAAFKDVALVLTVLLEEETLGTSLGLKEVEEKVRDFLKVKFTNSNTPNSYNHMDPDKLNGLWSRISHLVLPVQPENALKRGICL
SMILES,composite z-score [1],z-score [2],composite z-score [3],composite z-score [4],composite z-score [5],composite z-score [6],composite z-score [7],composite z-score [8],composite z-score [9],composite z-score [10],composite z-score (Albumin (Bos taurus)),composite Z-score [11],composite z-score [12],composite z-score [13],composite z-score [14],composite z-score [15],composite z-score [16],composite z-score (Sam68 (KHDRBS1)),composite z-score [17],composite z-score [18]
CCCNC(=O)OC[C@H]1O[C@H](CCON=C[C@@H](C)[C@H](OCc2ccccc2)C(C)C)C=C[C@@H]1Oc1ccc(OC)cc1,0.427,-2.17,0.182,-0.755,-0.515,-0.156,-0.484,-0.196,-0.163,0.297,-0.655,-0.288 (inactive),-0.0308,-0.149,-0.473,0.775,-0.394,-1.04,0.379,-0.501
COC(=O)[C@@H]1CC[C@H](C)[C@@H](c2ccc(Br)cc2)N1C(=O)C(F)(F)F,-1.1,-0.317,0.179,-0.257,0.137,-0.226,-0.476,-0.127,-0.287,0.263,-0.591,-0.225 (inactive),-0.232,-0.1,-0.292,0.23,0.0015,-0.412,-0.183,-0.317
COc1ccc(COC(=O)NN=C2C[C@@H](O)[C@@H](O)[C@@H]3[C@@H]4C(=O)N(C[C@@H]5CCCO5)C(=O)[C@@H]4CC[C@@H]23)cc1,0.222,0.778,0.179,0.342,-0.636,-0.172,-0.0793,-0.0496,0.411,0.915,0.0566,0.58 (inactive),-0.128,-0.0832,0.234,0.727,0.824,0.78,0.508,0.327
CCOC(=O)CCN1C(=O)[C@H]2[C@@H]3C(=CC[C@H]2C1=O)C(=O)[C@H]1O[C@H]1[C@H]3O,-0.636,-4.75,-0.72,-0.719,-0.481,-0.222,-0.221,-0.358,0.447,-0.473,0.375,-0.342 (inactive),-0.313,-0.146,0.534,-0.774,0.0946,-0.728,-0.23,-0.666
COC(=O)[C@H](C)NC(=O)CCC1CC(OC(=O)NCc2cccc3ccccc23)CC2(CCCC(COC(=O)NCc3cccc(C(F)(F)F)c3)O2)O1 (stereo not given in full),1.32,-0.548,0.925,1.1,0.269,-0.0384,-0.138,-0.23,0.208,0.292,0.845,0.15 (inactive),0.106,-0.0846,0.15,1.78,0.0331,1.31,0.293,1.12
